“And” between values parts separate entries of the source, which are not always exact repeats. Equal values may be shown once. The source made the active and inactive calls.

The test system of experiment [1] is Human papillomavirus type 1a protein E7 (residues 44-93). The experiment can be described thus: small molecules binding HPV E7 44-93 – biochemical, small-molecule microarray, residues 44-93, 635 nm fluorescence, primary screen (AID 1108).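 Further: E7 fragment applied at 1 µg/mL in TBST for 1 h at 4 C; score combines spot fluorescence with its signal to noise ratio.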 To be noted: fluorescence 635 nm, higher = more signal.
Experiment [2] can be described thus: hepatitis C replication reporter changes, two-sided – Huh7 cells, luciferase reporter, HCV replication inhibitor project, primary screen (AID 1109).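 Further: huh7 hepatoma cells harbouring a luciferase neomycin HCV replicon reporter; luciferase luminescence as measure of HCV replicon replication; test concentration not given here.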 The settings on record: Huh7 HCV replicon luciferase reporter, 48 h; higher = more signal. (In a reporter assay the amount or activity of a reporter protein is the signal.)
Experiment [3] addresses Left-right determination factor 2 (Homo sapiens) (UniProt O00292). The experiment can be described thus: small molecules binding LEFTY2 protein – biochemical, small-molecule microarray, 635 nm fluorescence scan, primary screen (AID 1110). To be noted: higher = more signal.
Experiment [4] has as its target Calmodulin-1 (Homo sapiens) (UniProt P0DP23). As to the kind of experiment: small molecules binding calmodulin-1 with EGTA – biochemical, small-molecule microarray, Cy5-labelled CALM1, profiling panel (AID 1111).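 Further: labelled calmodulin applied in Tris saline Tween buffer holding calcium plus EGTA and DTT.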 To be noted: Cy5-CALM1 binding fluorescence, higher = more signal.
For experiment [5] the target is unchanged. The experiment can be described thus: small molecules binding Ca-loaded calmodulin-1 – biochemical, small-molecule microarray, Cy5-labelled CALM1, plus calcium, artefact control for SMM control-protein annotation, profiling panel (AID 1112).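 Further: score merges spot fluorescence with signal to noise from triplicate slides.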 To be noted: Cy5-CALM1 binding fluorescence, higher = more signal.
Experiment [6] can be described thus: probe aWnt5a binding to arrayed compounds – biochemical, biotinylated probe, 635/667 nm fluorescence, primary screen (AID 1113).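 Further: score merges 667 nm fluorescence intensity with signal-to-noise per printed feature.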 The settings on record: small-molecule microarray, higher = more signal.
A short description of experiment [7]: probe aShh binding to arrayed compounds – biochemical, biotinylated probe, 635/667 nm fluorescence, primary screen (AID 1114).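 Further: probe is biotin-labelled aShh protein from a stem cell growth factor screen; measures binding of labelled protein to compounds printed on the slide; score merges feature fluorescence at 667 nm with signal-to-noise.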 To be noted: small-molecule microarray, higher = more signal.
The nature of experiment [8]: probe aNog binding to arrayed compounds – biochemical, biotinylated probe, 635/667 nm fluorescence, primary screen (AID 1115).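 Further: probe is biotinylated aNog protein used at 0.15 µg/mL for 1 h at 4 C; z-score combines 667 nm fluorescence of each spot with its signal to noise.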 To be noted: small-molecule microarray, higher = more signal.
In experiment [9] the target is Torsin-1A-interacting protein 1 (Homo sapiens) (UniProt Q5JTV8). As to the kind of experiment: compound microarray binding of lysate hLAP1 – cell lysate, small-molecule microarray, COS7 lysate, 635/667 nm fluorescence, primary screen (AID 1116). To be noted: 635 nm fluorescence, higher = more signal.
The target of experiment [10] is Alpha-bungarotoxin (Bungarus multicinctus) (UniProt P60615). The experiment can be described thus: compounds binding labelled alpha-BTX control protein – biochemical, small-molecule microarray, Alexa647 label, 635/667 nm fluorescence, artefact control for SMM control protein annotation, profiling panel (AID 1117). The settings on record: alpha-BTX-A647 binding fluorescence, higher = more signal.

The target in the next experiment is Albumin (Bos taurus) (UniProt P02769). As to the kind of experiment: compounds binding labelled BSA control protein – biochemical, small-molecule microarray, Alexa647 label, 635/667 nm fluorescence, artefact control for SMM control protein annotation, profiling panel (AID 1118).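 Further: score merges 667 nm emission intensity and signal-to-noise per printed compound spot.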 The settings on record: BSA-A647 binding, fluorescence 635 nm, higher = more signal.

Experiment [11] in a line: probe aXIP binding to arrayed compounds – biochemical, NeuroSMM set, 635/667 nm fluorescence, primary screen (AID 1119).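 Further: probe is the protein aXip251-270 applied at 1 µg/mL to compound-printed slides; binding of probe to printed compounds measured as 667 nm fluorescence plus signal to noise.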 To be noted: small-molecule microarray, higher = more signal, called active from +8 up or from −8 down.
Experiment [12] can be described thus: probe aNOTCH3 binding on compound microarray – biochemical, small-molecule microarray, 635/667 nm fluorescence, primary screen (AID 1120).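 Further: probe is a biotin-tagged antibody raised against NOTCH3 rather than NOTCH3 protein; score merges spot fluorescence near 667 nm with spot signal to noise.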 To be noted: higher = more signal.
Experiment [13] is described as follows: probe aNOTCH2 binding on compound microarray – biochemical, small-molecule microarray, 635/667 nm fluorescence, primary screen (AID 1121).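 Further: score merges feature fluorescence read at 667 nm with its signal to noise.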 The settings on record: higher = more signal.
For experiment [14], the target named is Carbonic anhydrase 2 (Homo sapiens) (UniProt P00918). The experiment can be described thus: compounds binding carbonic anhydrase 2 – biochemical, small-molecule microarray, Alexa647-labelled CAII, profiling panel (AID 1122). The settings on record: CAII-A647 binding fluorescence, higher = more signal.
A short description of experiment [15]: COS7 lysate on small-molecule microarray, probe aHis, 635 nm (AID 1123).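 Further: z-score combines 667nm fluorescence intensity with signal-to-noise per printed compound spot.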 The settings on record: COS7 cell lysate, fluorescence, higher = more signal.
Experiment [16] in a line: probe aLAP1 signal on lysate-treated microarray – cell lysate, small-molecule microarray, COS7 lysate, primary screen (AID 1124).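 Further: lysate comes from COS7 cells expressing LAP1 and is applied at 0.3 µg/mL; score merges spot fluorescence near 667 nm with signal-to-noise over triplicate slides.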 The settings on record: probe aLAP1, fluorescence, higher = more signal.
Another experiment deals with Sam68 (KHDRBS1). As to the kind of experiment: compounds binding KHDRBS1 protein – biochemical, small-molecule microarray, 635 nm fluorescence, primary screen (AID 1125).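 Further: score merges 667 nm channel intensity with signal to noise over triplicate slides.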 The settings on record: higher = more signal.
In experiment [17] the test system is Chordin-like protein 2 (CHRDL2). The experiment can be described thus: compounds binding chordin-like 2 – biochemical, small-molecule microarray, 635 nm fluorescence, primary screen (AID 1126).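 Further: printed compound slides probed with Chrdl2 protein at 4 µg/mL for 1 h at 4 C; score merges 667 nm emission intensity with signal to noise over three replicate slides.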 To be noted: fluorescence 635 nm, higher = more signal.
Experiment [18] addresses Concanavalin-A (Canavalia ensiformis) (UniProt P02866). The experiment can be described thus: compounds binding concanavalin A lectin – biochemical, small-molecule microarray, Alexa647 label, 635 nm, artefact control for SMM control protein annotation, primary screen (AID 1127).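 Further: z combines 667 nm emission intensity with signal-to-noise across three replicate slides.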 The settings on record: ConA-A647 binding fluorescence, higher = more signal.

Torsin-1A-interacting protein 1 (Homo sapiens), sequence (Q5JTV8 whole entry, looked up): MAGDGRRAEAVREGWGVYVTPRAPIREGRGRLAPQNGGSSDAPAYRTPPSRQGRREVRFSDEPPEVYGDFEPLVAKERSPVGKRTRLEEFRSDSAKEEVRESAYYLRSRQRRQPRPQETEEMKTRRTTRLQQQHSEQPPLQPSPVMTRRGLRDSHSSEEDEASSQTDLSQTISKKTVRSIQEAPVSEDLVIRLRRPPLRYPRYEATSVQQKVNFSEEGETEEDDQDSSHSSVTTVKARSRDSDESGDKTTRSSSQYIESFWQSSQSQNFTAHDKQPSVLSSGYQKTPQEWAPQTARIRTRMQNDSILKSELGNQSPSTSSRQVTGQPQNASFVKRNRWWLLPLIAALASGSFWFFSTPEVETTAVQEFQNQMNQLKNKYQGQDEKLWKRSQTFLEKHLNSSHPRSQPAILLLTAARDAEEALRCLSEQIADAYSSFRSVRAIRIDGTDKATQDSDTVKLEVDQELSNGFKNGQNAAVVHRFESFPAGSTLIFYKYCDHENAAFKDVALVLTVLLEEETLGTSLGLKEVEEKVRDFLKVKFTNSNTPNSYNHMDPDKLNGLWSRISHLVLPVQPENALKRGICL
Left-right determination factor 2 (Homo sapiens), sequence (O00292 whole entry, looked up): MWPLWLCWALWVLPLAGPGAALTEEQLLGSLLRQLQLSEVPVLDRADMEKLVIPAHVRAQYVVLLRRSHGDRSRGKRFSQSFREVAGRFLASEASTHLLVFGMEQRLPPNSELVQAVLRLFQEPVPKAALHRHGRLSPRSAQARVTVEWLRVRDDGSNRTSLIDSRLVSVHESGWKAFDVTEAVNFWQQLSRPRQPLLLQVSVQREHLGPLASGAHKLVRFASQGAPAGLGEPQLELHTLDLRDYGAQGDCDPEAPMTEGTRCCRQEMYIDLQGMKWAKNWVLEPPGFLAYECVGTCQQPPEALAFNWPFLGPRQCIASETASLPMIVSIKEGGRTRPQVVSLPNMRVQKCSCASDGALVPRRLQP
Concanavalin-A (Canavalia ensiformis), sequence (P02866 whole entry, looked up): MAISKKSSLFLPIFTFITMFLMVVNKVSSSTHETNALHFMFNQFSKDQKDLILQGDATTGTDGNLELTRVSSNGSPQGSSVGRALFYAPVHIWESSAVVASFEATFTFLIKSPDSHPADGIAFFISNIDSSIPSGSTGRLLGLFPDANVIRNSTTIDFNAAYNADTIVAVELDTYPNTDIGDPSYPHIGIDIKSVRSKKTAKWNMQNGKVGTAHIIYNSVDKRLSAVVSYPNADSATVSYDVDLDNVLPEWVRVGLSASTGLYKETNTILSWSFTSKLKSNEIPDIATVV
Alpha-bungarotoxin (Bungarus multicinctus), sequence (P60615 whole entry, looked up): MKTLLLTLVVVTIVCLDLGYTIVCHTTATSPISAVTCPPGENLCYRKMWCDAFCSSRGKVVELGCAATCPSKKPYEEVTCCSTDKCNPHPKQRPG
Albumin (Bos taurus), sequence (P02769 whole entry, looked up): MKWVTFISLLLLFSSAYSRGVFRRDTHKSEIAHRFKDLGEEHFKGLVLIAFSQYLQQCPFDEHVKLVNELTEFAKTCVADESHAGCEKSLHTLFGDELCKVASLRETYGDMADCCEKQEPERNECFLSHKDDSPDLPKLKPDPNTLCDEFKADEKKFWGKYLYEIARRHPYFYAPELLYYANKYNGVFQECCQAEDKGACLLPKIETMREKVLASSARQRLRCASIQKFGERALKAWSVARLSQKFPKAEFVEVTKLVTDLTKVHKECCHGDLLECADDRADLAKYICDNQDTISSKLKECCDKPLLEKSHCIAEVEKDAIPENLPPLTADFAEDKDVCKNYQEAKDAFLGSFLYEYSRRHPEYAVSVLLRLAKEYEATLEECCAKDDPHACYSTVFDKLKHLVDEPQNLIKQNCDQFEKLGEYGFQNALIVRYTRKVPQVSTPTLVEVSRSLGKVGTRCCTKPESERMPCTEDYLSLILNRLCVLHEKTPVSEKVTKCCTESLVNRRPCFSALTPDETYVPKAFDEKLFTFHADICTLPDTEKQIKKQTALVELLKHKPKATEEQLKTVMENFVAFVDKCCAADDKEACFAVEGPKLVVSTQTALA

For the compound `CCC[C@@H]1C[C@@]1(CCC)[C@@H](NC(=O)c1ccc(-c2ccccc2)cc1)c1cccc(Cl)c1`, the composite z-score in experiment [1] was -0.802 and 0.457; in [3], -0.307 and -0.135; in [4], -1.57 and 0.535; in experiment [5], -1.45 and 0.215; in experiment [6] it was 0.874 and 0.103; in experiment [7] it was 2.27 and -0.138. The composite z-score is 2.75 and 0.507 in experiment [8]; 0.415 and 0.868 in experiment [9]; -0.899 and -0.0107 in experiment [10]; -0.0449 and 0.93 with Albumin (Bos taurus); 1.31 and -0.0569 in experiment [12]; 0.723 and 0.0809 in experiment [13]. Further, the composite z-score in experiment [14] was 0.305 and 0.812; in experiment [15] it was 2.51 and 1.41; in experiment [16], 0.421 and -0.244; in the experiment on Sam68 (KHDRBS1), -0.546 and 0.593; in experiment [17], 0.844 and -0.561; in experiment [18], -1.47 and 0.217. Further, the z-score in experiment [2] is -2.13 and -2.05. Also, the composite Z-score in experiment [11] was -0.281 (inactive) and -0.599 (inactive).

As to `CCOC(=O)NN=C1C[C@@H](O)[C@@H](O)[C@@H]2[C@@H]3C(=O)N(Cc4ccccc4)C(=O)[C@@H]3CC[C@@H]12`, the composite z-score was -0.337 in [1]; 0.349 in experiment [3]; -0.546 in [4]; -0.659 in experiment [5]; 0.134 in experiment [6]; -0.2 in experiment [7]. The composite z-score is -0.207 in experiment [8]; 0.297 in experiment [9]; -0.168 in experiment [10]; -0.0904 with Albumin (Bos taurus); -0.166 in experiment [12]; -0.135 in experiment [13]. The composite z-score in [14] is -0.0916; in experiment [15], -0.381; in experiment [16], 0.0195; in the experiment with Sam68 (KHDRBS1), 0.254; in [17], 0.772; in experiment [18], 0.42. Further, the z-score in experiment [2] is -0.16. In addition, the composite Z-score in experiment [11] is 0.182 (inactive).

In the case of `C=CCN(CCCCC)C(=O)C(c1cccs1)N(CCOCCO)C(=O)/C=C\C(=O)O` (stereo not given), the composite z-score in [1] is -1.74 and -0.0507; in experiment [3], -0.828 and -1.56; in experiment [4], -1.04 and -0.776; in experiment [5] it was -0.408 and 0.326; in experiment [6], -0.135 and -0.199; in [7] it was -0.223 and -0.283. Besides, the composite z-score in [8] was -0.308 and 0.0644; in experiment [9], -0.922 and -0.405; in [10], -0.676 and 1.14; with Albumin (Bos taurus), -0.148 and -0.301; in experiment [12] it was -0.554 and -0.488; in [13], -0.177 and -0.143. Also, the composite z-score was 0.86 and 0.368 in [14]; -1.01 and -0.267 in experiment [15]; -0.0541 and 0.235 in [16]; -0.856 and -0.0967 in the experiment on Sam68 (KHDRBS1); -1.91 and -1.04 in [17]; -0.611 and -0.988 in [18]. For the same compound, in experiment [2], the z-score was -0.572 and 0.96. Also, the composite Z-score in experiment [11] is -0.116 (inactive) and 0.239 (inactive).

For the compound `C=CCN(C(=O)C1N(c2ccc(CCO)cc2)C(=O)C2C(C(=O)O)C3C=CC21O3)c1ccc(OC)cc1` (stereo not given), the composite z-score in experiment [1] is -0.178 and -3.84; in experiment [3], -1.59 and -1.27; in experiment [4], -0.394 and -0.181; in experiment [5], -0.702 and 0.0188; in experiment [6], -0.154 and -0.285; in experiment [7], 0.0899 and -0.239. Also, the composite z-score in experiment [8] was -0.172 and 0.0343; in [9], -0.447 and 0.206; in experiment [10], -0.102 and -0.62; with Albumin (Bos taurus) it was -0.326 and -0.0621; in experiment [12], -0.285 and -0.585; in [13] it was -0.14 and -0.0932. Also, the composite z-score in experiment [14] was 0.93 and 0.471; in experiment [15], -0.188 and -0.412; in [16], -0.0393 and -0.133; in the experiment with Sam68 (KHDRBS1) it was 0.0118 and -1.55; in experiment [17] it was -0.726 and -2.53; in experiment [18], 0.287 and -1.64. Besides, the z-score in [2] is 0.174 and 0.383. Besides, in [11], the composite Z-score was -0.177 (inactive) and -0.773 (inactive).

For the compound `CC(CO)N1C(=O)[C@@H]2C3C(=O)OCCC=C[C@H]3OC23C=CCN(C(C)(C)C)C(=O)[C@@H]13` (stereo not given in full), the composite z-score in experiment [1] is -0.925 and -1; in experiment [3], -1.51 and -0.114; in experiment [4] it was -0.286 and -0.991; in experiment [5] it was 1.02 and -1.03; in experiment [6] it was -0.222 and -0.0584; in [7], -0.168 and -0.0553. Also, the composite z-score in [8] was -0.219 and -0.46; in [9] it was 0.232 and 1.48; in [10], -2.94 and -0.198; with Albumin (Bos taurus), 0.231 and -0.322; in experiment [12], -0.34 and 0.037; in experiment [13], -0.211 and -0.14. Besides, the composite z-score was 0.863 and 0.837 in experiment [14]; -0.329 and 0.395 in experiment [15]; 0.241 and 1.27 in experiment [16]; -0.349 and 0.36 in the experiment with Sam68 (KHDRBS1); -1.5 and -0.54 in experiment [17]; -2.13 and -0.887 in [18]. In addition, the z-score in experiment [2] is -0.319 and -0.502. Further, the composite Z-score in experiment [11] is -0.734 (inactive) and 0.825 (inactive).

For the compound `COC(=O)C1=C(C)N(Cc2ccccc2)[C@]23O[C@](C(=O)OC)(C(=O)N2[C@@H]1c1ccccc1)[C@@H](c1ccccc1)[C@@H]3C(=O)c1ccccc1`, the composite z-score is 0.189 and -0.932 in experiment [1]; 0.494 and 0.9 in experiment [3]; 1.43 and -1.06 in [4]; 0.589 and -0.256 in [5]; -0.0417 and -0.137 in experiment [6]; -0.276 and -0.16 in experiment [7]. The composite z-score in experiment [8] was -0.0315 and -0.226; in experiment [9] it was 0.296 and -0.228; in [10] it was 0.932 and -0.0514; with Albumin (Bos taurus), 0.711 and -0.334; in experiment [12], -0.0111 and -0.0048; in experiment [13], -0.119 and -0.0974. For the same compound, the composite z-score was 0.179 and 0.178 in experiment [14]; 0.49 and 0.258 in experiment [15]; 0.315 and -0.144 in experiment [16]; 0.661 and -0.776 in the experiment with Sam68 (KHDRBS1); 0.189 and 0.843 in experiment [17]; 0.675 and 0.142 in experiment [18]. In addition, the z-score in experiment [2] is 0.989 and 0.471. For the same compound, in [11], the composite Z-score is -0.0461 (inactive) and 0.0162 (inactive).
